Experiment [1] deals with Thioredoxin reductase 1, cytoplasmic (Rattus norvegicus) (UniProt O89049). As to the kind of experiment: qHTS Assay for Inhibitors of Mammalian Selenoprotein Thioredoxin Reductase 1 (TrxR1) (AID 488773).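 Note: drop in NADPH fluorescence over an 8 min run after selenite addition; series mostly up to about 57 µM; nearly all actives have a fitted effect of over 40% in size.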 Particulars: Potency: inhibition. Summed up: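 Inhibition is scored from the loss of NADPH fluorescence between first and last reads of an 8-min kinetic run. Selenite (400 uM) was the substrate, added after 15 min compound preincubation at room temperature.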
Thioredoxin reductase 1, cytoplasmic (Rattus norvegicus), sequence (O89049 whole entry, looked up): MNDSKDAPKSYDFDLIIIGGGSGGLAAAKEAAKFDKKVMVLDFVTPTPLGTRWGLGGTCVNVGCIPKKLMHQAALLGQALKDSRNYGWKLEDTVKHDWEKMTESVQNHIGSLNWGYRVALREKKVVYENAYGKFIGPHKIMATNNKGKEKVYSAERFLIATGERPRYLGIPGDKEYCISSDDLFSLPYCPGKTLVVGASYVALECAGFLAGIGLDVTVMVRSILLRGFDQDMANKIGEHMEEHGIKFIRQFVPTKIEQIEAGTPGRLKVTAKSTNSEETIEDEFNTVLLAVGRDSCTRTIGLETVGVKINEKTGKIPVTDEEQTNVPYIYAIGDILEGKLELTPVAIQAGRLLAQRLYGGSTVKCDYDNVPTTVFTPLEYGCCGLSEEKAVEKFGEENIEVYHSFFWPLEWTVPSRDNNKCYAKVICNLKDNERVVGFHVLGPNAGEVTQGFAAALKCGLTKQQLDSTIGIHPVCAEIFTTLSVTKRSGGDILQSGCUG
For orientation: In qHTS, concentration-response curves come from the screen itself.

The target of experiment [2] is Flap endonuclease 1 (Homo sapiens) (UniProt P39748). The experiment in a line: qHTS Validation Assay for the Inhibitors of Human Flap endonuclease 1 (FEN1) (AID 488816). Summed up:
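Steps: add FEN1 (10 nM reagent) or buffer only; pin compounds; hold 15 min at room temperature; start with substrate, 50 nM final; read at 0 and 15 min; correct, normalize and fit a four-parameter Hill curve.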

Experiment [3] has as its target M-phase phosphoprotein 8 (Homo sapiens) (UniProt Q99549). The experiment in a line: qHTS Validation Assay for Inhibitors for MPP8 Chromodomain Interactions with Methylated Histone Tails (AID 488949). Note: nearly all actives have a fitted effect of over 55% in size. Note: potency is the fitted concentration of half-maximal effect. In a few lines: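 MPP8 (50 nM) was pre-bound to 50 nM biotinylated H3(1-18)K9me3 peptide in PBS pH 7.4 with 0.01% Tween-20. Compounds were then added for 30 min at room temperature, and complex disruption was read by AlphaScreen with streptavidin donor and nickel-chelate acceptor beads.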

Experiment [4] has as its target Chromobox protein homolog 1 (Homo sapiens) (UniProt P83916). The experiment in a line: qHTS Validation Assay for Inhibitors of HP1-beta Chromodomain Interactions with Methylated Histone Tails (AID 488953). Note: nearly all actives have a fitted effect of over 50% in size. Note: potency is the fitted concentration of half-maximal effect. Summed up:
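Compounds pinned into a preassembled complex of HP1-beta and trimethyl-K9 histone H3(1-18) biotin peptide (50 nM each; PBS pH 7.4, 0.01% Tween-20). After 30 min, bead-based AlphaScreen detection followed.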

Experiment [5] concerns the target Methanococcus maripaludis chaperonin (MmCpn) (UniProt Q6LX38). As to the kind of experiment: High-Throughput Screening for Modulators of Cytosolic Chaperonin Activity: MmCpn Primary Screen (AID 488978).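 Note: 50 nM MmCpn enzyme hydrolysing 30 µM ATP at 37 °C.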 Summed up: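 MmCpn at 50 nM final was preincubated 5 min at RT with compound. ATP was then added at 30 uM final for 10 min at 37 C. ADP formed was detected by Transcreener HTRF (665/590 nm).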

Experiment [6] concerns the target Transient receptor potential cation channel subfamily V member 1 (Homo sapiens) (UniProt Q8NER1). The experiment in a line: HTS Assay for Compounds that Act as Enhancers of the Vanilloid Receptor 1 (AID 488979). Summed up: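 TRPV1-expressing cells loaded with Fluo-8 calcium dye; compounds added and calcium influx read kinetically for 3 min (agonist phase), then capsaicin at EC20 added and read 2 min more for enhancement. Fluorescence ex 480/em 520 nm.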

In experiment [7] the target is Thyrotropin receptor (Homo sapiens) (UniProt P16473). The experiment in a line: qHTS Assay for Antagonists of the Thyroid Stimulating Hormone Receptor (AID 488980). Note: series mostly up to about 58 µM. In a few lines:
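TSHR-transfected HEK293 cells (2000/well) in HEPES-buffered HBSS with 70 uM RO 20-1724 were stimulated with 4 nM TSH (EC80, final) in the presence of compound. cAMP was measured by HTRF competition after lysis and 30 min at RT.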

Experiment [8] has as its target D(1A) dopamine receptor (Homo sapiens) (UniProt P21728). The experiment in a line: HTS Assay for Allosteric Agonists of the Human D1 Dopamine Receptor: Primary Screen for Agonists (AID 488981). Summed up:
(§1)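 Tetracycline-induced HEK293 T-REx cells force-coupled to calcium signalling were incubated overnight at 30 C and dye-loaded at room temperature. Calcium flux over 180 s after compound addition flagged agonists; a further 180 s read after EC20 dopamine flagged potentiators.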

For experiment [9] the target is unchanged. As to the kind of experiment: HTS Assay for Allosteric Agonists of the Human D1 Dopamine Receptor: Primary Screen for Potentiators (AID 488982). Summed up: as §1
Experiment [10] shares this target. The experiment in a line: HTS Assay for Allosteric Agonists of the Human D1 Dopamine Receptor: Primary Screen for Antagonists (AID 488983).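 Note: calcium flux response to an EC80 dopamine challenge measured with no-wash dye; nearly all actives have a fitted effect of over 65% in size.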 Note: potency is the fitted concentration of half-maximal effect. In a few lines: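 In this primary screen, compounds are applied to calcium-dye-loaded HEK293 T-REx cells with force-coupled D1 expression induced overnight at 30 C. An EC80 of dopamine follows the 180 s compound phase, and calcium is monitored for a further 180 s.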

Results filed as inconclusive are left out. The source holds several records for some structures; these can differ, active in one and inactive in another. The source made the active and inactive calls. Calls come from the whole dose curve; as a rule, active = well fitted curve in the direction sought with a large enough effect; inconclusive = small, poorly fitted or top-dose-only effect, or another doubt; inactive = no such curve, though single readings can be large; an effect the other way counts as inactive or inconclusive.

Methanococcus maripaludis chaperonin (MmCpn), sequence (Q6LX38 1-543): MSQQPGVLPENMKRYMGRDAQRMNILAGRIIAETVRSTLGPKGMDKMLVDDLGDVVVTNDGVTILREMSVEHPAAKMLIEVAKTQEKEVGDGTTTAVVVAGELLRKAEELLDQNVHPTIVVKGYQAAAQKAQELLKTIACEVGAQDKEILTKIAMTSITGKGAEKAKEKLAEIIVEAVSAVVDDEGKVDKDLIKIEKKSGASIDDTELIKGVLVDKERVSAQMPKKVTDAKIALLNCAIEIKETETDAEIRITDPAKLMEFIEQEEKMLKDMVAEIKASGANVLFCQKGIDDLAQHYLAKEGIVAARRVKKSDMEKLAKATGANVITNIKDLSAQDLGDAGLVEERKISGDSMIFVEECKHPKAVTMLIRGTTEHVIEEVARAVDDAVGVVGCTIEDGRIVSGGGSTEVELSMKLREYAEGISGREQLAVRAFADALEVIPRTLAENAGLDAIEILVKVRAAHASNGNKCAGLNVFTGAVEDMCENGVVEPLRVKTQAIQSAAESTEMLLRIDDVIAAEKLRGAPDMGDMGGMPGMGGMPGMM
D(1A) dopamine receptor (Homo sapiens), sequence (P21728 whole entry, looked up): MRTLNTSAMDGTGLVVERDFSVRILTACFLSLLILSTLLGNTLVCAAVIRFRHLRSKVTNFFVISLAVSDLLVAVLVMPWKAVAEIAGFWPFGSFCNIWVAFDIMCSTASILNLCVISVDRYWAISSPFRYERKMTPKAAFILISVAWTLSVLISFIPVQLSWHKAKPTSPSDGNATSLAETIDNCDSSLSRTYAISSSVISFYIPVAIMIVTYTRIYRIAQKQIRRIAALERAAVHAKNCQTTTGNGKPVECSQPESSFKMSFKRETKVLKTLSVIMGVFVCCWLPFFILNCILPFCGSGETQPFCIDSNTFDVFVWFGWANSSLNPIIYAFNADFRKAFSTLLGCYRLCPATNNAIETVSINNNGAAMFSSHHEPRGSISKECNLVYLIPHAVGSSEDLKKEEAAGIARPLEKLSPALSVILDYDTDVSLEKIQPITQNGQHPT
Thyrotropin receptor (Homo sapiens), sequence (P16473 whole entry, looked up): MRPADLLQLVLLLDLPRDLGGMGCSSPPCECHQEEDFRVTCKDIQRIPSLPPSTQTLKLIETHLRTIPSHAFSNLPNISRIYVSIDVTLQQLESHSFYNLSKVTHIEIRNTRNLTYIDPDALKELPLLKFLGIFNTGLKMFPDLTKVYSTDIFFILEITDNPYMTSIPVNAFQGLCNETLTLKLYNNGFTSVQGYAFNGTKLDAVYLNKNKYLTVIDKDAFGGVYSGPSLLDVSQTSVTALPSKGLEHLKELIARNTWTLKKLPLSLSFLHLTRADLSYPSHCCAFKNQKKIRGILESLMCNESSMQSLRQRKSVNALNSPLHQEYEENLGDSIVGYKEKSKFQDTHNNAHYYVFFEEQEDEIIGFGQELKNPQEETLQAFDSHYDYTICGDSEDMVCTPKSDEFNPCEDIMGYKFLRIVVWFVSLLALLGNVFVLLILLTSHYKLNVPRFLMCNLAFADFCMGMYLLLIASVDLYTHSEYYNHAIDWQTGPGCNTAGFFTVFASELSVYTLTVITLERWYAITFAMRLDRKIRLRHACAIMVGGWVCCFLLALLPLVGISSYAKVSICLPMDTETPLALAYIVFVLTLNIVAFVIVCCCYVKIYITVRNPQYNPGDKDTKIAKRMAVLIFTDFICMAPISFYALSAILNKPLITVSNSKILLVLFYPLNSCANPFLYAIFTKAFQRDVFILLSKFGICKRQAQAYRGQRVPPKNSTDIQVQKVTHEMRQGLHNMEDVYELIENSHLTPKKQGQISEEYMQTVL
Chromobox protein homolog 1 (Homo sapiens), sequence (P83916 whole entry, looked up): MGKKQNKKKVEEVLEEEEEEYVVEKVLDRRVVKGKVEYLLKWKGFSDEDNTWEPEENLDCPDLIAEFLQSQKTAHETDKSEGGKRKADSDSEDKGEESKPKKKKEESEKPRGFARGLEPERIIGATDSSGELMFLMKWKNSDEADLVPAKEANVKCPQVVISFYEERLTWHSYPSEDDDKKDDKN
Transient receptor potential cation channel subfamily V member 1 (Homo sapiens), sequence (Q8NER1 whole entry, looked up): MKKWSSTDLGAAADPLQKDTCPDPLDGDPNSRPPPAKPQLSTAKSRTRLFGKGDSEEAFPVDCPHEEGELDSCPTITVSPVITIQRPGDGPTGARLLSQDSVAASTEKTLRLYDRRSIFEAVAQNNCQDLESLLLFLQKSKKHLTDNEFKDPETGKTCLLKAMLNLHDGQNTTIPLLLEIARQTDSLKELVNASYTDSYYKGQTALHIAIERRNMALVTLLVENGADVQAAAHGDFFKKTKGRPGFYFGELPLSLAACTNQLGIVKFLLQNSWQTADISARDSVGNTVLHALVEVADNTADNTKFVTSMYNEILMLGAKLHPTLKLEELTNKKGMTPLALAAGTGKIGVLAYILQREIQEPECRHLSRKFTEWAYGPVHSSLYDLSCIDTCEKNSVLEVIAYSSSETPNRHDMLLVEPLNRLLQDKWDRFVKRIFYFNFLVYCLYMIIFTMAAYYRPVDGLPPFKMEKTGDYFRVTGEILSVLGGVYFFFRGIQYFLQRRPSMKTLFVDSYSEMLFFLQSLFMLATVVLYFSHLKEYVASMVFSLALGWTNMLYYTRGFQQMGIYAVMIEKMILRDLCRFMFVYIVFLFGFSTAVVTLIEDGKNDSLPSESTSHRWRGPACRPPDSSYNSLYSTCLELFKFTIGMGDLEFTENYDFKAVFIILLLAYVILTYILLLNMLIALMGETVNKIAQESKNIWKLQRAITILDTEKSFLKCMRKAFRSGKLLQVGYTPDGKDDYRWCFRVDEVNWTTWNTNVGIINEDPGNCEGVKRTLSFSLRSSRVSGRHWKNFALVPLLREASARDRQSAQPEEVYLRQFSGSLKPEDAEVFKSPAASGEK
Flap endonuclease 1 (Homo sapiens), sequence (P39748 whole entry, looked up): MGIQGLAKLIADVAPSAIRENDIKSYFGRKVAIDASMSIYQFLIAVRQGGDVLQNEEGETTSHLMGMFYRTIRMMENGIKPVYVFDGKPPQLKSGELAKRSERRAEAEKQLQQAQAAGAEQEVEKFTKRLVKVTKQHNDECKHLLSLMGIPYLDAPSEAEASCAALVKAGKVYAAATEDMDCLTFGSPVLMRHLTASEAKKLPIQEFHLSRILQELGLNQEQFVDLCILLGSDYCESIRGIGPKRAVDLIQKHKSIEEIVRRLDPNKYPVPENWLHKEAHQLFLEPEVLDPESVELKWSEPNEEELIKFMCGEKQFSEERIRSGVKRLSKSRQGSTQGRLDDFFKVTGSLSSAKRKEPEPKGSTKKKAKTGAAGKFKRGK
M-phase phosphoprotein 8 (Homo sapiens), sequence (Q99549 whole entry, looked up): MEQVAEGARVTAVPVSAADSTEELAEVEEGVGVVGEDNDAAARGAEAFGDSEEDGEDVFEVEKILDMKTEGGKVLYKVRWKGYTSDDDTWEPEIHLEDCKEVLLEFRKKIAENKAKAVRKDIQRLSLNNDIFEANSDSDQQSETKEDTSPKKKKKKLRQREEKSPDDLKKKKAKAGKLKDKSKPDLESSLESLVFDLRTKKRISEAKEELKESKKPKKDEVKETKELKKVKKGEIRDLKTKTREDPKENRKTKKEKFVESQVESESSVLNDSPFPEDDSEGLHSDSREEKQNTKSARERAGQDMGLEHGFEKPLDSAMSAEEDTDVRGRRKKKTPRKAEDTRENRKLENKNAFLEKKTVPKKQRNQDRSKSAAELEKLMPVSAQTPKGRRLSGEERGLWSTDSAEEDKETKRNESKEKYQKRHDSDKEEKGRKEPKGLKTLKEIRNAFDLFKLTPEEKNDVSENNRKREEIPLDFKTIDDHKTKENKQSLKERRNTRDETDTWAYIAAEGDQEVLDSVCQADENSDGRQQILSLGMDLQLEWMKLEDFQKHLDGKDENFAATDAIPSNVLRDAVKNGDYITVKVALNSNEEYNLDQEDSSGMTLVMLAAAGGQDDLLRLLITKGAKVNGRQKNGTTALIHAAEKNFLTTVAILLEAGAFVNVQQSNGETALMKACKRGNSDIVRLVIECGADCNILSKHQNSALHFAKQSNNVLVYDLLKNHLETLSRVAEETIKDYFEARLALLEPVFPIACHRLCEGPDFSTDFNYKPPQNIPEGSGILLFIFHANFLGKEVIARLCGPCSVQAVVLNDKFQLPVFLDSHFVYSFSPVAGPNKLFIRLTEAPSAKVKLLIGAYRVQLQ

On to `Nc1c2c(nc3ccccc13)CCCC2O` (centres undefined), for which the Potency result in [1], in experiment [2], in experiment [3], in experiment [4], in [8] and in experiment [9] was “inactive” throughout. In experiment [10], the Potency entry was “inactive”. Further, the result in experiment [5], in experiment [6] and in [7] was inactive.

On to `Cc1nc2sccn2c(=O)c1CCN1CCC(=C(c2ccc(F)cc2)c2ccc(F)cc2)CC1`, for which the Potency result in experiment [1], in [2], in experiment [8] and in experiment [9] was “inactive” throughout. For the same compound, the Potency in experiment [3] was 28.2 µM (active) and inactive; in [4] it was 44.7 µM (active). Moreover, the compound was classed as inactive in experiment [5], in experiment [6] and in [7].

For `CCn1ccnc1CC1COc2ccccc2O1` (centres undefined), the Potency result in [1], in experiment [2], in experiment [3], in experiment [4], in experiment [8] and in experiment [9] was “inactive” each time. The Potency entry in experiment [10] is “inactive”. For the same compound, the compound was called inactive in experiment [5], in experiment [6] and in experiment [7].

Turning to `CCCCNc1ccc(C(=O)OCCN(C)C)cc1`, the Potency entry in [1], in experiment [2], in [3], in experiment [4], in experiment [8] and in [9] was “inactive” throughout. Moreover, in [10], the Potency result is “inactive”. Also, the compound was called inactive in [5], in experiment [6] and in [7].

On to `C[N+](C)(C)CCOC(=O)CCC(=O)OCC[N+](C)(C)C`, for which the Potency result in experiment [1], in [2], in experiment [3], in [4], in [8] and in [9] was “inactive” each time. For the same compound, the result in [5], in [6] and in [7] was inactive.

`NC(=O)c1ncn([C@@H]2O[C@H](CO)[C@@H](O)[C@H]2O)c1O`: the Potency entry in experiment [1], in experiment [2], in experiment [3], in [4], in experiment [8] and in [9] was “inactive” throughout. Further, the Potency result in experiment [10] is “inactive”. The compound was classed as inactive in experiment [5], in [6] and in [7].

As to `CCCN(CCC)CCc1cccc2c1CC(=O)N2`, the Potency result in [1], in experiment [2], in experiment [3], in experiment [4], in [8] and in experiment [9] was “inactive” throughout. Besides, the Potency entry in experiment [10] was “inactive”. The compound was classed as inactive in experiment [5], in experiment [6] and in experiment [7].

`OC(CCN1CCCCC1)(c1ccccc1)C1CCCCC1` (centres undefined): the Potency entry in experiment [1], in experiment [2], in experiment [3], in experiment [4], in experiment [8] and in experiment [9] was “inactive” throughout. In addition, in experiment [10], the Potency result was “inactive”. Further, the outcome in experiment [5], in [6] and in [7] was inactive.

Turning to `C[N+](C)(C)CCOC(N)=O`, the Potency entry in experiment [1], in [2], in experiment [3], in experiment [4], in experiment [8] and in [9] was “inactive” each time. Moreover, the Potency entry in experiment [10] is “inactive”. Besides, the compound was called inactive in [5], in [6] and in experiment [7].

Regarding `O=C(CCNNC(=O)c1ccncc1)NCc1ccccc1`, the Potency result in experiment [1], in experiment [2], in [3], in [4], in experiment [8] and in [9] was “inactive” throughout. Moreover, the Potency entry in [10] is “inactive”. In addition, the compound was classed as inactive in experiment [5], in experiment [6] and in [7].

As to `CCCCNc1c(C(=O)OCC)c(C)nc2c1cnn2CC`, the Potency result in experiment [1], in experiment [2], in experiment [3], in experiment [4], in experiment [8] and in experiment [9] was “inactive” throughout. Further, the call in [5], in experiment [6] and in experiment [7] was inactive.

As to `CC(=O)Oc1cc(C(C)C)c(OCCN(C)C)cc1C`, the Potency result in experiment [1], in experiment [2], in experiment [3], in [4], in [8] and in experiment [9] was “inactive” each time. In addition, the Potency result in [10] was “inactive”. The compound was called inactive in [5], in experiment [6] and in experiment [7].

As for `O=c1[nH]c(=O)n([C@H]2C[C@H](O)[C@@H](CO)O2)cc1Br`, the Potency entry in experiment [1], in experiment [2], in experiment [3], in experiment [4], in experiment [8] and in [9] was “inactive” in each case. Besides, the Potency entry in experiment [10] is “inactive”. Besides, the compound was called inactive in [5], in [6] and in experiment [7].

In the case of `CC(C)COCC(CN(Cc1ccccc1)c1ccccc1)N1CCCC1` (centres undefined), the Potency result in experiment [1], in experiment [2], in [3], in experiment [4], in experiment [8] and in experiment [9] was “inactive” in each case. Moreover, in [10], the Potency result is “inactive”. Also, the result in [5] and in experiment [6] was inactive.

Take `CN(C)CCOC(=O)COc1ccc(Cl)cc1`: the Potency entry in [1], in experiment [2], in experiment [3], in experiment [4], in [8] and in [9] was “inactive” each time. Besides, the Potency entry in [10] was “inactive”. Further, the call in experiment [5] and in [6] was inactive.

Turning to `Cc1nc2c([nH]1)c(=O)n(C)c(=O)n2Cc1ccco1`, the Potency result in experiment [1], in experiment [2], in experiment [3], in experiment [4], in experiment [8] and in experiment [9] was “inactive” throughout. In addition, the Potency entry in experiment [10] is “inactive”. Moreover, the outcome in [5] and in [6] was inactive.

For the compound `CCCCNC(=O)NS(=O)(=O)c1ccc(C)cc1`, the Potency entry in experiment [1], in experiment [2], in experiment [3], in [4], in experiment [8] and in experiment [9] was “inactive” in each case. Besides, the Potency result in experiment [10] was “inactive”. The result in experiment [5] and in [6] was inactive.

Take `CCc1cccc(N(C)C(N)=Nc2cccc3ccccc23)c1`: the Potency entry in experiment [1], in experiment [2], in experiment [3], in experiment [9] and in experiment [10] was “inactive” each time. Also, the Potency in experiment [4] was 0.0075 µM (active). The result in experiment [5] and in [7] was inactive.

As for `COCCc1ccc(OCC(O)CNC(C)C)cc1` (centres undefined), the Potency result in [1], in experiment [2], in experiment [3], in experiment [4], in experiment [8] and in experiment [9] was “inactive” throughout. In [10], the Potency result was “inactive”. Moreover, the result in experiment [5] and in experiment [6] was inactive.

As to `CCN(CC)CCOCCOC(=O)C1(c2ccccc2)CCCC1`, the Potency entry in experiment [1], in experiment [2], in [3], in experiment [4], in experiment [8] and in experiment [9] was “inactive” each time. For the same compound, the Potency entry in experiment [10] is “inactive”. Further, the compound was called inactive in experiment [5] and in experiment [6].

For the compound `C#CCN(C)CCCOc1ccc(Cl)cc1Cl`, the Potency entry in experiment [1], in experiment [2], in experiment [3], in experiment [4], in [8] and in [9] was “inactive” throughout. The Potency result in [10] is “inactive”. Also, the compound was classed as inactive in [5] and in experiment [6].

For the compound `COc1ccc(CN(CCN(C)C)c2ccccn2)cc1`, the Potency result in experiment [1], in [2], in experiment [3], in experiment [4], in [8] and in [9] was “inactive” throughout. In [10], the Potency entry is “inactive”. Besides, the result in experiment [5] and in experiment [6] was inactive.

`Cc1nc2ccccn2c(=O)c1CCN1CCC(C(=O)c2ccc(F)cc2)CC1`: the Potency entry in [1], in experiment [2], in [3], in experiment [4], in [8] and in [9] was “inactive” in each case. Moreover, the compound was called inactive in experiment [5] and in experiment [6]. Also, the Potency in experiment [10] was 4.47 µM (active).

Take `O=C1NCN(c2ccccc2)C12CCN(CCCC(c1ccc(F)cc1)c1ccc(F)cc1)CC2`: the Potency entry in experiment [1], in experiment [2], in experiment [8] and in [9] was “inactive” in each case. Further, the Potency in [3] was 14.1 µM (active); in [4], 39.8 µM (active). The compound was classed as inactive in [5] and in experiment [6].
